About 83,000 compounds went through this panel and 20% of them were active in at least one assay; those are over-represented in the sample as a whole.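 96-well plates, one dose, 48 hours. Percent growth reported; active if below 10.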 Activity calls are given as the source filed them.
Legend:
Assay in all cases: NCI-60 one-dose screen, 48 h (100 = growth as untreated, 0 = no growth, -100 = all killed)
Conditions in all cases: 10 µM unless noted
[1] = tested on: SR leukemia
[2] = tested on: RPMI-8226 leukemia
[3] = tested on: OVCAR-8 ovarian
[4] = tested on: OVCAR-5 ovarian
[5] = tested on: OVCAR-4 ovarian
[6] = tested on: SK-OV-3 ovarian
[7] = tested on: IGROV1 ovarian
[8] = tested on: HS 578T breast
[9] = tested on: NCI/ADR-RES ovarian
[10] = tested on: T-47D breast
[11] = tested on: BT-549 breast
[12] = tested on: MDA-MB-435 melanoma
[13] = tested on: SW-620 colon
[14] = tested on: MCF7 breast
[15] = tested on: HCT-116 colon
[16] = tested on: HCC-2998 colon
[17] = tested on: KM12 colon

Measured: growth

COc1cc(C2C=C(C)N=C3SC=C(C)N32)cc(OC)c1OC (stereo not drawn)
inactive: [5] 12.6% | [9] 19.5%
active: [1] -6.27% | [2] -26.3% | [3] 9.1% | [4] -45.8% | [6] -5.5% | [7] -49.8% | [8] 2% | [10] 7.98% | [11] -49.9% | [12] -33.3% | [13] -44.5% | [14] -14.8% | [15] -67.5% | [16] -90.5% | [17] -77%

COC(=O)CC/C(C)=N\Nc1ccc([N+](=O)[O-])cc1
inactive: [1] 34.6% | [2] 51.8% | [3] 59.1% | [4] 79.4% | [5] 76.3% | [6] 62.5% | [7] 74.2% | [8] 81.7% | [9] 78% | [10] 42% | [11] 89.1% | [12] 31.7% | [13] 54.4% | [14] 77.1% | [15] 54.1% | [16] 66.1% | [17] 24.3%

Oc1ccc(Cl)cc1-c1cc(-c2ccc(Cl)cc2)n[nH]1
inactive: [1] 41.6% | [2] 40.4% | [3] 72.5% | [4] 73.3% | [5] 35% | [6] 79% | [7] 34.5% | [8] 81.5% | [9] 65.1% | [10] 30.9% | [11] 84% | [12] 84.9% | [13] 81% | [15] 43.8% | [16] 22% | [17] 29.6%
active: [14] 3.03%

Clc1nc(-c2cccnc2)nc2sc3c(c12)CCCCCC3
inactive: [1] 87.6% | [2] 96.9% | [3] 103% | [4] 102% | [5] 97.1% | [6] 102% | [7] 107% | [8] 109% | [9] 106% | [10] 95.4% | [11] 99.8% | [12] 97.3% | [13] 106% | [14] 92.7% | [15] 97.1% | [16] 107% | [17] 116%

NS(=O)(=O)c1ccc(NCC(=O)Nc2ccc(-c3nc4ccccc4s3)cc2)cc1
inactive: [1] 16% | [2] 36.7% | [3] 82.7% | [4] 106% | [5] 67.2% | [6] 106% | [7] 59% | [8] 98.3% | [9] 94% | [10] 46.4% | [11] 14.5% | [12] 77% | [13] 63.7% | [14] 27.6% | [15] 25.1% | [16] 87.6% | [17] 61.6%

CCC1CCc2nc3sc(C(=O)Nc4ccccc4C)c(N)c3cc2C1 (stereo not drawn)
inactive: [1] 12.8% | [3] 57.3% | [4] 76.5% | [5] 89% | [6] 44.8% | [7] 65.3% | [8] 49.4% | [9] 18.4% | [10] 63.6% | [11] 74.7% | [13] 26.9% | [14] 15.2% | [15] 25.5% | [16] 62.2% | [17] 29.6%
active: [2] 3.92% | [12] -38.4%

Cn1c(C(N)=O)cc2c1-c1nc(NC3CCCCC3)ncc1CCC2
inactive: [1] 92.5% | [2] 93.5% | [3] 88.1% | [4] 64.6% | [5] 93.4% | [6] 91.3% | [7] 113% | [8] 58.5% | [9] 91.5% | [10] 105% | [11] 80.7% | [12] 96.5% | [13] 89.7% | [14] 90.6% | [15] 88.1% | [16] 97.5% | [17] 104%

Nc1c(C(=O)Nc2ccccc2)sc2nc3c(cc12)CCCCC3
inactive: [1] 17% | [3] 17.9% | [4] 43.8% | [5] 15.3% | [6] 17.1% | [7] 36.2% | [8] 14.5% | [10] 42.2% | [11] 48.8% | [13] 24.2% | [14] 12.1% | [15] 11.2% | [16] 43.5% | [17] 12.2%
active: [2] -29.6% | [9] 2.18% | [12] -50.7%

CC(=O)Nc1nc(C(=O)N2N=C(C)/C(=C/c3cccs3)C2=O)cs1
inactive: [1] 91.9% | [2] 97.4% | [3] 103% | [4] 115% | [5] 106% | [6] 99.4% | [7] 97.1% | [8] 114% | [9] 112% | [10] 100% | [11] 97% | [12] 103% | [13] 110% | [14] 90.8% | [15] 100% | [16] 108% | [17] 110%

Clc1ccc(/C=C/c2nc(N3CCOCC3)c3nc(Cl)c(Cl)cc3n2)cc1
inactive: [1] 98% | [2] 102% | [3] 108% | [4] 110% | [5] 128% | [6] 105% | [7] 117% | [8] 104% | [9] 98.5% | [10] 73% | [11] 93.6% | [12] 98.1% | [13] 114% | [14] 56.8% | [15] 83.7% | [16] 94.4% | [17] 114%

COc1ccc(NC(=O)CSc2nc3ccccc3c(=O)n2Cc2cc(OC)c(OC)c(OC)c2)cc1
inactive: [1] 82.3% | [2] 86% | [3] 91.9% | [4] 102% | [5] 82.8% | [6] 97% | [7] 99% | [8] 96.1% | [9] 84% | [10] 84% | [11] 89.1% | [13] 104% | [14] 93.8% | [15] 89.5% | [16] 109% | [17] 97.7%

COc1cc(CNC(=O)CCSc2nc3ccccc3c(=O)n2Cc2cc(OC)c(OC)c(OC)c2)cc(OC)c1OC
inactive: [1] 11.1% | [2] 39.2% | [3] 48.2% | [4] 68.3% | [5] 58.9% | [6] 27.3% | [7] 51.3% | [8] 57.4% | [9] 17.4% | [10] 29.3% | [11] 48.3% | [13] 23.9% | [14] 15.4% | [15] 17% | [16] 86% | [17] 17.3%
active: [12] -28.7%

CC(=O)Nc1nc(C(=O)N2N=C(C)/C(=C/c3ccccc3)C2=O)cs1
inactive: [1] 90.7% | [2] 102% | [3] 105% | [4] 99.9% | [5] 110% | [6] 97.6% | [7] 101% | [8] 111% | [9] 110% | [10] 98.6% | [11] 107% | [12] 106% | [13] 107% | [14] 95.9% | [15] 98.3% | [16] 104% | [17] 102%

CC(=O)Nc1nc(C(=O)N2N=C(C)/C(=C/c3ccc(Cl)cc3)C2=O)cs1
inactive: [1] 88.1% | [2] 103% | [3] 103% | [4] 110% | [5] 112% | [6] 108% | [7] 108% | [8] 114% | [9] 109% | [10] 95.6% | [11] 97.4% | [12] 112% | [13] 109% | [14] 94.4% | [15] 99.9% | [16] 104% | [17] 101%

COC1=CC(c2ccc[nH]2)=N/C1=C\c1[nH]c(C)c(C(=O)CCCCC(=O)Oc2ccc3c(c2)CCC2C3CC[C@]3(C)[C@@H](O)CC[C@@H]23)c1C (stereo partly drawn)
inactive: [1] 23.2% | [2] 45% | [3] 70.8% | [4] 65.6% | [5] 48.6% | [6] 90% | [7] 70.7% | [8] 54.3% | [9] 82.4% | [11] 50.3% | [12] 51.2% | [13] 37.4% | [14] 27.2% | [15] 20.9% | [16] 83.1% | [17] 29.4%
active: [10] 5.62%

O=S(=O)(NCCCNc1nccc(-c2c(-c3ccc(O)cc3)nc3sccn23)n1)c1ccc(F)cc1
active: [1] 3.07% | [2] -13% | [6] -4.21% | [7] 5.53% | [10] -5.79% | [12] -17.9% | [13] 9.69% | [14] 6.45% | [15] -40% | [16] -10.7%
inactive: [3] 14.2% | [4] 14.4% | [5] 14.9% | [8] 11.5% | [9] 48.9% | [11] 14% | [17] 11.9%

COc1cc(Cn2c(SCC(=O)Nc3cc(OC)c(OC)c(OC)c3)nc3ccccc3c2=O)cc(OC)c1OC
inactive: [1] 66.6% | [2] 96% | [3] 81% | [4] 88.8% | [5] 89.8% | [6] 51.2% | [7] 72.6% | [8] 48.4% | [9] 99.5% | [10] 77% | [11] 65.2% | [12] 102% | [13] 91.7% | [14] 95.3% | [15] 58.3% | [16] 124% | [17] 99.1%
